Measured values from PubChem BioAssay AID1159580 (chemical genetic matrix, 2015).
Hit rate of the full screen: of about 5,500 compounds, about 2,000 (36%) were called active. Another 18% or so got no clear call; they are omitted. Cut-off read from the data, not from the text of the source: active = normalized growth mostly below about 0.91 (no sharp cut-off); inconclusive = no clear call, values can overlap the other calls; inactive = mostly above about 0.92. The list shows a part of the results.

Assay: chemical genetic growth profiling, strain panel (AID 1159580);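 note: tested at 20 µM; growth read once vehicle control cultures reached saturation at 30 °C; 1 = growth at the plate median or of vehicle wells; lower values mean less growth of the strain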
Conditions: S. cerevisiae deletion strains, growth OD

Measured: normalized growth

Oc1ccc2c(c1)O[C@H](c1ccc(O)c(O)c1)[C@@H](O)C2
inactive: locus YAL013W, strain DEP1, hits give low values 1.03 | locus YAL021C, strain ccr4, hits give low values 1.02 | locus YAL026C, strain drs2, hits give low values 1.03 | locus YAL030W, strain snc1, hits give low values 1.02 | locus YBL061C, strain skt5, hits give low values 1.04 | locus YBR009C, strain hhf1, hits give low values 1.03 | locus YBR021W, strain FUR4, hits give low values 1.04 | locus YBR023C, strain chs3, hits give low values 1.03 | locus YBR171W, strain sec66, hits give low values 1.03 | locus YBR229C, strain ROT2, hits give low values 1.03 | locus YBR231C, strain swc5, hits give low values 1.03 | locus YBR279W, strain paf1, hits give low values 1.02 | locus YCL011C, strain gbp2, hits give low values 1.02 | locus YCL016C, strain dcc1, hits give low values 1.02 | locus YCL029C, strain bik1, hits give low values 1.02 | locus YCL061C, strain MRC1, hits give low values 1.02 | locus YCL069W, strain vba3, hits give low values 1.03 | locus YCR088W, strain abp1, hits give low values 1.02 | locus YDL005C, strain med2, hits give low values 1.02 | locus YDL035C, strain GPR1, hits give low values 1.07 | locus YDL040C, strain nat1, hits give low values 1.03 | locus YDL074C, strain BRE1, hits give low values 1.08 | locus YDL101C, strain DUN1, hits give low values 1.03 | locus YDL134C, strain PPH21, hits give low values 1.05 | locus YDL185W, strain tfp1, hits give low values 0.989 | locus YDL192W, strain arf1, hits give low values 1.03 | locus YDR001C, strain nth1, hits give low values 1.03 | locus YDR069C, strain doa4, hits give low values 1.03 | locus YDR101C, strain arx1, hits give low values 1 | locus YDR137W, strain rgp1, hits give low values 1.01 | locus YDR150W, strain NUM1, hits give low values 1.03 | locus YDR159W, strain sac3, hits give low values 1.04 | locus YDR162C, strain NBP2, hits give low values 1.04 | locus YDR195W, strain ref2 0.991 | locus YDR297W, strain sur2, hits give low values 1.03 | locus YDR318W, strain mcm21, hits give low values 1.01 | locus YDR334W, strain swr1, hits give low values 1.04 | locus YDR335W, strain msn5, hits give low values 1.03 | locus YDR388W, hits give low values 0.992 | locus YDR392W, strain spt3, hits give low values 1.03 | locus YDR502C, strain sam2, hits give low values 0.993 | locus YEL003W, strain gim4, hits give low values 1.03 | locus YEL037C, strain rad23, hits give low values 1.02 | locus YEL061C, strain CIN8 (second series), hits give low values 1.03 | locus YEL061C, strain CIN8, hits give low values 1.03 | locus YER015W, strain faa2, hits give low values 1.02 | locus YER016W, strain bim1, hits give low values 1.02 | locus YER110C, hits give low values 1.02 | locus YER111C, strain swi4, hits give low values 1.03 | locus YER155C, strain BEM2 (second series), hits give low values 1.03 | locus YER155C, strain BEM2, hits give low values 1.03 | locus YER167W, strain BCK2, hits give low values 1.03 | locus YFR010W, strain ubp6, hits give low values 1.02 | locus YGL078C, strain dbp3, hits give low values 1.01 | locus YGL086W, strain mad1, hits give low values 0.997 | locus YGL167C, strain pmr1, hits give low values 1.02 | locus YGL173C, strain kem1, hits give low values 1.04 | locus YGL227W, strain vid30, hits give low values 1.03 | locus YGL240W, strain doc1, hits give low values 1.03 | locus YGL248W, strain PDE1, hits give low values 1.06 | locus YGL253W, strain hxk2, hits give low values 1.02 | locus YGR078C, strain PAC10, hits give low values 1.04 | locus YGR135W, strain pre9, hits give low values 1.01 | locus YGR252W, strain gcn5, hits give low values 0.989 | locus YHR013C, strain ard1, hits give low values 1.02 | locus YHR027C, strain rpn1, hits give low values 1.02 | locus YHR030C, strain SLT2, hits give low values 1.03 | locus YHR079C, strain IRE1 (second series), hits give low values 1 | locus YHR094C, strain hxt1, hits give low values 0.99 | locus YHR129C, strain ARP1, hits give low values 1.03 | locus YHR142W, strain chs7, hits give low values 1.04 | locus YHR200W, strain rpn10, hits give low values 1 | locus YIL066C, strain RNR3, hits give low values 1.04 | locus YIL073C, strain SPO22, hits give low values 1.1 | locus YIL125W, strain kgd1, hits give low values 1.02 | locus YIR030C, strain dcg1, hits give low values 1 | locus YJL092W, strain hpr5, hits give low values 1.02 | locus YJL095W, strain BCK1 (second series), hits give low values 1.03 | locus YJL095W, strain BCK1, hits give low values 1.08 | locus YJL115W, strain asf1, hits give low values 1.02 | locus YJL129C, strain trk1, hits give low values 1.04 | locus YJL134W, strain LCB3, hits give low values 1.03 | locus YJL154C, strain vps35, hits give low values 1.02 | locus YJL164C, strain tpk1, hits give low values 1.03 | locus YJL166W, strain qcr8, hits give low values 1.03 | locus YJL168C, strain set2, hits give low values 1.01 | locus YJL187C, strain SWE1 (second series), hits give low values 1.04 | locus YJL187C, strain SWE1, hits give low values 1.03 | locus YJR043C, strain POL32, hits give low values 1.06 | locus YKL009W, strain mrt4, hits give low values 1.01 | locus YKL068W, hits give low values 0.988 | locus YKL085W, strain MDH1 (second series), hits give low values 1.01 | locus YKL085W, strain MDH1, hits give low values 1.01 | locus YKL160W, strain elf1, hits give low values 1.02 | locus YKL190W, strain CNB1, hits give low values 1.03 | locus YKR001C, strain vps1, hits give low values 1.04 | locus YKR026C, strain gcn3, hits give low values 1.02 | locus YKR091W, strain srl3, hits give low values 1.03 | locus YLL001W, strain dnm1, hits give low values 1.02 | locus YLL026W, hits give low values 1.03 | locus YLL041C, strain sdh2, hits give low values 1.03 | locus YLR027C, strain aat2, hits give low values 1.02 | locus YLR039C, strain RIC1, hits give low values 1.23 | locus YLR058C, strain SHM2, hits give low values 1.04 | locus YLR102C, strain apc9, hits give low values 0.992 | locus YLR221C, strain rsa3, hits give low values 1.02 | locus YLR258W, strain gsy2, hits give low values 1.03 | locus YLR262C, strain YPT6 (second series), hits give low values 1.04 | locus YLR262C, strain YPT6, hits give low values 1.25 | locus YLR268W, strain sec22, hits give low values 1.02 | locus YLR320W, strain mms22, hits give low values 1.05 | locus YLR330W, strain CHS5, hits give low values 1.03 | locus YLR342W, strain FKS1, hits give low values 1.03 | locus YLR357W, strain rsc2, hits give low values 1.06 | locus YLR370C, strain arc18, hits give low values 1.04 | locus YLR371W, strain rom2, hits give low values 1.02 | locus YLR384C, strain iki3, hits give low values 1.03 | locus YLR418C, strain cdc73, hits give low values 1.03 | locus YML016C, strain PPZ1, hits give low values 1.03 | locus YML032C, strain rad52, hits give low values 1.01 | locus YML120C, strain ndi1, hits give low values 1.03 | locus YML124C, strain tub3, hits give low values 1.01 | locus YMR058W, strain fet3, hits give low values 1.02 | locus YMR078C, strain ctf18, hits give low values 0.992 | locus YMR125W, strain sto1, hits give low values 1.02 | locus YMR129W, hits give low values 1.03 | locus YMR205C, strain PFK2, hits give low values 1.06 | locus YMR223W, strain ubp8, hits give low values 0.999 | locus YMR231W, strain pep5, hits give low values 1.01 | locus YMR307W, strain GAS1, hits give low values 1.2 | locus YNL067W, strain RPL9B, hits give low values 1.02 | locus YNL071W, strain lat1, hits give low values 1.05 | locus YNL153C, strain GIM3, hits give low values 1.04 | locus YNL209W, strain ssb2, hits give low values 1.01 | locus YNL233W, strain BNI4, hits give low values 1.04 | locus YNL248C, strain rpa49, hits give low values 1.03 | locus YNL250W, strain rad50, hits give low values 1.01 | locus YNL271C, strain bni1, hits give low values 1.03 | locus YNL298W, strain CLA4, hits give low values 1.01 | locus YNL307C, strain MCK1, hits give low values 1.01 | locus YNL322C, strain KRE1 (second series), hits give low values 1.02 | locus YNR049C, strain mso1, hits give low values 1.03 | locus YNR052C, strain pop2, hits give low values 1 | locus YOL012C, strain htz1 0.833 | locus YOL147C, strain pex11, hits give low values 0.996 | locus YOR001W, strain rrp6, hits give low values 1.03 | locus YOR061W, strain CKA2, hits give low values 1.04 | locus YOR069W, strain VPS5, hits give low values 1.03 | locus YOR070C, strain gyp1, hits give low values 1.03 | locus YOR080W, strain dia2, hits give low values 1.02 | locus YOR083W, strain WHI5, hits give low values 1.02 | locus YOR106W, strain vam3, hits give low values 1.03 | locus YOR136W, strain idh2, hits give low values 0.996 | locus YOR144C, strain elg1, hits give low values 0.992 | locus YOR184W, strain ser1, hits give low values 1.05 | locus YOR265W, strain rbl2, hits give low values 1.03 | locus YOR270C, strain vph1, hits give low values 1.06 | locus YOR290C, strain snf2, hits give low values 1.05 | locus YOR316C, strain cot1, hits give low values 0.999 | locus YPL051W, strain arl3, hits give low values 1.01 | locus YPL078C, strain atp4, hits give low values 1.02 | locus YPL106C, strain sse1, hits give low values 0.998 | locus YPL240C, strain hsp82, hits give low values 1.02 | locus YPR119W, strain clb2, hits give low values 0.996 | locus YPR141C, strain kar3, hits give low values 1.01 | locus YPR163C, strain tif3, hits give low values 0.999 | locus YPR167C, strain met16, hits give low values 0.996 | strain wtn01, hits give low values 1.02
